The panel holds about 83,000 compounds, 20% with a hit somewhere; the sample as a whole holds those more often.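 Percent growth is the endpoint: 0 to 100 indicates growth inhibition (40 means 60% inhibition), 0 means no net growth, and negative values indicate cell death.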 Active and inactive are the calls of the source. The calls were made as follows: active = growth percent below 10; inactive = the rest.
System: MDA-MB-468 breast
Experiment: NCI-60 one-dose screen, 48 h (100 = growth as untreated, 0 = no growth, -100 = all killed)
Conditions: 10 µM unless noted

Structure (SMILES)	growth
COC(=O)[C@@H](C)C[C@H](Cc1ccccc1)NC(=O)c1csc([C@@H](C[C@H](C(C)C)N(C)C(=O)[C@@H](NC(=O)[C@H]2CCCCN2C)c2ccc(F)cc2)OC(C)=O)n1	2.95% (active)
Cc1cc(C(C)(C)c2ccc(O)c(C)c2)ccc1O	87.8% (inactive)
CC[C@H](C)[C@H](NC(=O)c1nccn1C)C(=O)N(C)[C@H](C[C@@H](OC(C)=O)c1nc(C(=O)N[C@@H](Cc2ccccc2)C[C@H](C)C(=O)OC)cs1)C(C)C	25.7% (inactive)
CC(C)(NC(=O)O[C@@H]1CN2CCC1CC2)c1csc(-c2ccc(F)cc2)n1	85.2% (inactive)
c1ccc2c(c1)O[As](O[As]1Oc3ccccc3O1)O2	10.7% (inactive)
CC(=O)Nc1ccc(NC(=O)c2ccc([As](O)O)cc2)cc1	92.5% (inactive)
O=P(N1CC1)(N1CC1)N1CCc2ccccc21	95.2% (inactive)
CC(=O)C(c1c(O)c2ccccc2oc1=O)c1cc(=O)oc2c1ccc1ccccc12 (stereo not given)	96.6% (inactive)
CCC(C)[C@H]1C(=O)O[C@H](C(C)C)C(=O)N(C)[C@@H](C(C)C)C(=O)O[C@H](C(C)C)C(=O)N(C)[C@@H](C(C)C)C(=O)O[C@H](C(C)C)C(=O)N1C (stereo not given in full)	-0.302% (active)
COc1ccc(C(O)(C(=O)O)c2ccc(OC)cc2)cc1	104% (inactive)
O=C1C2C(C(=O)[N]1[Hg][c]1ccccc1)C1(Cl)C(Cl)=C(Cl)C2(Cl)C1(Cl)Cl (stereo not given)	-72.7% (active)
C[C@]12CCc3nc(-c4ccc(O)c(O)c4)sc3C1=CC[C@@H]1[C@@H]2CC[C@]2(C)C(=O)CC[C@@H]12	80.1% (inactive)
CC(C)=CCC/C(C)=C/C=N\N=C(/N)N[N+](=O)[O-]	103% (inactive)
N#CCCNc1ccccc1	108% (inactive)
N#CC(C#N)=Cc1cccc(F)c1	109% (inactive)
COc1ccc2nc(NC(=O)COc3cc(/C=C\c4cc(OC)c(OC)c(OC)c4)ccc3OC)sc2c1	-5.6% (active)
Cc1cc(C(C)(C)C)ccc1O	99.3% (inactive)
CCOC(=O)Nc1cc(Cl)c([N+](=O)[O-])c(NC(=O)OCC)n1	87.2% (inactive)

Structure (SMILES)	growth
COc1ccc(/C(C)=C(\c2ccc(OCCN3CCOCC3)cc2)c2ccc(OC(=O)Cc3ccccc3)cc2)cc1	104% (inactive)
C=C(C)[C@@]12OC3(/C=C/C=C/CCCCC)O[C@@H]1[C@@H]1[C@@H]4O[C@]4(CO)[C@@H](O)[C@]4(O)C(=O)C(C)=C[C@H]4[C@@]1(O3)[C@H](C)[C@H]2OC(=O)c1ccccc1	56.5% (inactive)
COc1ccc(N(CC(=O)NCCC[Te]c2ccccc2)C(=O)c2ccccc2)cc1	97.2% (inactive)
CS(=N)(=O)CCC(N)C(=O)O (stereo not given)	106% (inactive)
COc1cc(/C=C/[N+](=O)[O-])c([N+](=O)[O-])cc1OC	-71.2% (active)
CC12CC[C@H](O)C=C1/C(=N/O)CC1C2CCC2(C)C1CC[C@@H]2O (stereo not given in full)	100% (inactive)
C/C(=C\c1ccn(-c2ccc(N)cc2F)n1)[C@@H]1C[C@@H]2O[C@]2(C)CCC[C@H](C)[C@H](O)[C@@H](C)C(=O)C(C)(C)[C@@H](O)CC(=O)O1	8.6% (active)
CCCCCCCCOC(=O)CCN1CC1	100% (inactive)
Cc1cc([N+](=O)[O-])c2ccccc2[n+]1[O-]	-55.7% (active)
C[C@H](O)CCC(=O)c1ccoc1	98.7% (inactive)
CC(C)(C)[Si](C)(C)OC1[C@@H](O[Si](C)(C)C(C)(C)C)[C@@H](CNC(=O)NC(=O)CF)O[C@H]1n1cnc2c(NC(=O)Nc3ccccc3)ncnc21 (stereo not given in full)	90.5% (inactive)
O=C(O)CNC(=O)C(Cl)(Cl)Cl	98.8% (inactive)
Oc1ccccc1C=NCCN=Cc1ccccc1O.[Fe]	64.3% (inactive)
Cc1cc(C)nc(C)c1.[Cl][Hg][Cl]	113% (inactive)
CCCCCCCCCCCCOc1ccc(C(=O)Oc2ccc(CSP3(=O)OCC4OC(n5cnc6c(N)ncnc65)C(F)C4OP(=O)(O)OCC4OC(n5ccc(=O)[nH]c5=O)C(F)C4O3)cc2)cc1 (stereo not given)	108% (inactive)
C[C@]12CCc3sc(Nc4ccc(OC(F)(F)F)cc4)nc3C1=CC[C@@H]1[C@@H]2CC[C@]2(C)C(=O)CC[C@@H]12	69.1% (inactive)
ClCCN(CCCl)c1ccc(/C=N/Nc2ncnc3nc[nH]c23)cc1	49.8% (inactive)

From PubChem BioAssay (NCI)
